According to PubChem BioAssay (NCATS):
Inconclusive results are not listed. Where a call stands in place of a potency, no number is given. A number with no mark means an inactive call. Active and inactive are the calls of the source. Calls follow the shape of the dose curve; as a rule, active = well fitted curve in the direction sought with a large enough effect; inconclusive = small, poorly fitted or top-dose-only effect, or another doubt; inactive = no such curve, though single readings can be large; an effect the other way counts as inactive or inconclusive. Square brackets hold non-standard residues; d marks the D form. Peptide text beside a SMILES is read from it. Hyp = O=C(O)[CH]1C[CH](O)CN1; Phe(ol) = N[CH](CO)Cc1ccccc1; Iva = CC[C](C)(N)C(=O)O; Aib = CC(C)(N)C(=O)O

What was measured:
[1] = target: Cellular tumor antigen p53 (Homo sapiens) (UniProt P04637); test: Primary qHTS for small molecule compounds that upregulate eGFP-tagged delta133p53alpha (in N-terminal) cells. (AID 2060322); details: NCI-H358 eGFP-delta133p53alpha fluorescence, 24 h; activation: active compounds read high; also: nearly all actives have a fitted effect of over 75% in size; also: potency is read from the fitted curve at half-maximal effect; as to activation: series mostly up to about 56 µM
Cellular tumor antigen p53 (Homo sapiens), sequence (P04637 whole entry, looked up): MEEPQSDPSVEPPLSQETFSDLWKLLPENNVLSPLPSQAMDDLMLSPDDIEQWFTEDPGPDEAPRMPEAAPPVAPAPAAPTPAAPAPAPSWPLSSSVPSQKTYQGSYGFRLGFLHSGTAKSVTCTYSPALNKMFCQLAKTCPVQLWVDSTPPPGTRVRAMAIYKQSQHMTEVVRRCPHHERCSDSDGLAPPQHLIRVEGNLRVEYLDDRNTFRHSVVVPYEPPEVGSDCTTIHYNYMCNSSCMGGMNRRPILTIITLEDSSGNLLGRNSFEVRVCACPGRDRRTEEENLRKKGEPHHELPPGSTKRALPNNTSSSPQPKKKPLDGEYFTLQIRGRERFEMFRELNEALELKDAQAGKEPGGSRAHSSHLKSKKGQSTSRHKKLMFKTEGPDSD
How it was run: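 NCI-H358 cells pre-induced 24 h with 10 ng/ml doxycycline to express N-terminal eGFP-delta133p53alpha, then dosed 24 h at 37C without doxycycline; fixed, Hoechst-stained, GFP intensity by laser scanning cytometry, normalized to DMSO (0%) and 57.5 uM 5-azacytidine (100%).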

[2] = target: Aldehyde dehydrogenase, mitochondrial (Homo sapiens) (UniProt P05091); test: qHTS for Inhibitors of the Aldehyde Dehydrogenase Family (ALDH2) Primary screen (AID 2061308); also: nearly all actives have a fitted effect of over 55% in size
[3] = target: Retinaldehyde dehydrogenase 3 (Homo sapiens) (UniProt P47895); test: qHTS for Inhibitors of the Aldehyde Dehydrogenase Family (ALDH1A3) Primary screen (AID 2061315)

## CC(=O)OC(CSC1CCC(=O)OC(C)CCC(=O)C1)C(=O)O (stereo not drawn)
[1]
  activation: -6.87%
[2]
  Potency: inactive
[3]
  Potency: inactive

## CC(=O)NC1C(OC2CCC3(C)C(CCC4(C)C3CC=C3C5CC(C)(C)CCC5(C(=O)O)C(O)CC34C)C2(C)C)OC(CO)C(O)C1O (stereo not drawn)
[1]
  activation: 1.53%
[2]
  Potency: inactive
[3]
  Potency: inactive

## CCN1CCN(Cc2ccc(NC(=O)c3ccc(C)c(Oc4ccnc5[nH]ccc45)c3)cc2C(F)(F)F)CC1
[1]
  Potency: 14.8 µM (active)
[2]
  Potency: inactive
[3]
  Potency: inactive

## CCOC(=O)C(CCc1ccccc1)NC(C)C(=O)N1C(=O)N(C)CC1C(=O)O (stereo not drawn)
[1]
  activation: -5.25%
[2]
  Potency: inactive
[3]
  Potency: inactive

## C[C@@]1(O)[C@H](O)[C@@H](CO)O[C@H]1n1ccc(N)nc1=O
[1]
  activation: 0.333%
[2]
  Potency: inactive
[3]
  Potency: inactive

## COc1ccc(/C=C/C(=O)O[C@@H]2[C@@H](OC(C)=O)[C@@H](OC(C)=O)[C@H](O[C@H]3[C@@H]4C=CO[C@@H](O[C@@H]5O[C@H](CO)[C@@H](O)[C@H](O)[C@H]5O)[C@@H]4[C@@]4(CO)O[C@@H]34)O[C@H]2C)cc1O
[1]
  activation: -16%
[2]
  Potency: inactive
[3]
  Potency: inactive

## C[C@H](Oc1ccc(S(C)(=O)=O)cc1C(=O)N1CCN(c2ncc(C(F)(F)F)cc2F)CC1)C(F)(F)F
[1]
  activation: 4.46%
[2]
  Potency: inactive
[3]
  Potency: inactive

## COc1ccc2c(c1)C[C@H](C(=O)Nc1ccc(-c3cn[nH]c3)cc1OCCN(C)C)CO2
[1]
  activation: -0.893%
[2]
  Potency: inactive
[3]
  Potency: inactive

## C[C@H]1CC(=O)Nc2cccc(-c3cnn(C(C)(C)C)c3)c2N1
[1]
  activation: -12.5%
[2]
  Potency: inactive
[3]
  Potency: inactive

## C[C@@H](Oc1cc(-n2cnc3ccc(OC4CCN(C)CC4)cc32)sc1C(N)=O)c1ccccc1C(F)(F)F
[1]
  Potency: 4.78 µM (active)
[2]
  Potency: inactive
[3]
  Potency: inactive

## CC1(C)CC[C@]2(C(=O)O[C@@H]3O[C@H](CO)[C@@H](O)[C@H](O)[C@H]3O)CC[C@]3(C)C(=CCC4[C@@]5(C)C[C@@H](O)[C@H](O)[C@@](C)(CO)C5CC[C@]43C)C2C1 (stereo partly drawn)
[1]
  activation: 8.4%
[2]
  Potency: inactive
[3]
  Potency: inactive

## CC1CCC2C(C(=O)O)=CC3C(O)C(C)(C)CC123 (stereo not drawn)
[1]
  activation: -0.763%
[2]
  Potency: inactive
[3]
  Potency: inactive

## OC[C@H]1O[C@@H](OCc2ccccc2)[C@H](O[C@@H]2OC[C@@H](O)[C@H](O)[C@H]2O)[C@@H](O)[C@@H]1O
[1]
  activation: -14.3%
[2]
  Potency: inactive
[3]
  Potency: inactive

## CC[C@@H](C)[C@H]1C(=O)O[C@H](C(C)C)C(=O)N(C)[C@@H](C(C)C)C(=O)O[C@H](C(C)C)C(=O)N(C)[C@@H](C(C)C)C(=O)O[C@H](CC(C)C)C(=O)N1C
[1]
  activation: 22.3%
[2]
  Potency: inactive
[3]
  Potency: inactive

## C[C@@H]1CC[C@]2(C(=O)O[C@@H]3O[C@H](CO)[C@@H](O)[C@H](O)[C@H]3O)CC[C@]3(C)C(=CCC4[C@@]5(C)C[C@@H](O)[C@H](O)[C@@](C)(C(=O)O[C@H]6[C@H](O)C[C@@]7(C)C(CC[C@]8(C)C7CC=C7[C@H]9[C@](C(=O)O[C@@H]%10O[C@H](CO)[C@@H](O)[C@H](O)[C@H]%10O)(CC[C@@H](C)[C@@]9(C)O)CC[C@]78C)[C@@]6(CO)C(=O)O)C5CC[C@]43C)[C@@H]2[C@]1(C)O (stereo partly drawn)
[1]
  activation: 0%
[2]
  activity change, negative = inhibition: -16.3% [at 11.2 µM]
[3]
  activity change, negative = inhibition: -6.62% [at 11.2 µM]

## CC1CCC2(NC1)OC1C(O)C3C4CCC5CC(O[C@@H]6O[C@H](CO)[C@@H](O)[C@H](O)[C@H]6O[C@@H]6O[C@@H](C)[C@H](O)[C@@H](O)[C@H]6O)CCC5(C)C4CCC3(C)C1C2C (stereo partly drawn)
[1]
  activation: -15.3%
[2]
  Potency: inactive
[3]
  Potency: inactive

## C=C[C@]1(C)C=C2CCC3C(C)(CCC[C@@]3(C)C(=O)O)C2CC1 (stereo partly drawn)
[1]
  activation: 3.57%
[2]
  Potency: inactive
[3]
  Potency: inactive

## COc1ccccc1CC(C(=O)O)N(C)C(=O)c1ccccc1 (stereo not drawn)
[1]
  activation: -8.04%
[2]
  Potency: inactive
[3]
  Potency: inactive

## CC1(C)C2CC(OC3OC(COC4OCC(O)(CO)C4O)C(O)C(O)C3O)C1(C)CC2O (stereo not drawn)
[1]
  activation: 1.79%
[2]
  Potency: inactive
[3]
  Potency: inactive

## O=C(/C=C/c1ccc(O)cc1)O[C@@H]1C[C@@](O)(C(=O)O)C[C@@H](O)[C@@H]1O
[1]
  activation: 3.82%
[2]
  Potency: inactive
[3]
  Potency: inactive

## c1cc(-c2cc(C3CCNCC3)[nH]n2)ccn1
[1]
  activation: 1.79%
[2]
  Potency: inactive
[3]
  Potency: inactive

## CCC(C)/C=C(C)/C=C/c1cc2c(cn1)C(=O)C(C)(OC(C)=O)C(O)=C2Cl (stereo not drawn)
[1]
  activation: -6.11%
[2]
  Potency: inactive
[3]
  Potency: inactive

## C[C@H]1[C@H](C)CC[C@]2(C(=O)O[C@@H]3O[C@H](CO)[C@@H](O)[C@H](O)[C@H]3O)CC[C@]3(C(=O)O)C(=CCC4[C@@]5(C)CC[C@H](O[C@@H]6O[C@H](CO)[C@@H](O)[C@H](O)[C@H]6O)C(C)(C)C5CC[C@]43C)[C@H]12 (stereo partly drawn)
[1]
  activation: 2.68%
[2]
  Potency: inactive
[3]
  Potency: inactive

## CCC(C)(NC(=O)C(CCC(N)=O)NC(=O)C1CC(O)CN1C(=O)C(C)(C)NC(=O)C(C)(C)NC(=O)C(CC(C)C)NC(=O)CNC(=O)C(NC(=O)C(C)(C)NC(=O)C(C)(C)NC(=O)C(C)(C)NC(=O)C(Cc1ccccc1)NC(C)=O)C(C)C)C(=O)N1CC(O)CC1C(=O)NC(C)(C)C(=O)NC(CO)Cc1ccccc1 (stereo not drawn) (Ac-F[Aib][Aib][Aib]VGL[Aib][Aib][Hyp]Q[Iva][Hyp][Aib][Phe(ol)]; configuration not given here)
[1]
  activation: 23.7%
[2]
  activity change, negative = inhibition: -9.83% [at 11.2 µM]
[3]
  activity change, negative = inhibition: 11.2% [at 11.2 µM]

## CC(C)=CCC[C@](C)(O[C@@H]1O[C@H](CO)[C@@H](O)[C@H](O)[C@H]1O)[C@H]1CC[C@]2(C)[C@@H]1[C@H](O)CC1[C@@]3(C)CC[C@H](O)C(C)(C)C3[C@@H](O[C@@H]3O[C@H](CO)[C@@H](O)[C@H](O)[C@H]3O)C[C@]12C (stereo partly drawn)
[1]
  activation: 15.3%
[2]
  Potency: inactive
[3]
  Potency: inactive

## C=C1C(=O)O[C@@H]2/C=C(\C)C(=O)/C=C/[C@](C)(O)C[C@@H](OC(=O)C(C)C)[C@@H]12
[1]
  Potency: 2.95 µM (active)
[2]
  Potency: inactive
[3]
  Potency: inactive

## CC(C)/C=C1\NC(=O)C(C(C)C)n2c1nc1ccccc1c2=O (stereo not drawn)
[1]
  activation: -10.7%
[2]
  Potency: inactive
[3]
  Potency: inactive

## C=C1CC2C3(C)C(O)CC(=O)C(C)(C)C3C(OC(C)=O)C(OC(C)=O)C2(C)C2C(=O)OC(C)(C(=O)OC)C(=O)C12C (stereo not drawn)
[1]
  activation: -16.8%
[2]
  Potency: inactive
[3]
  Potency: inactive

## CCOC(=O)c1c(C)nn(-c2cccc([N+](=O)[O-])c2)c1C
[1]
  activation: -9.67%
[2]
  Potency: inactive
[3]
  Potency: inactive

## COc1cc(/C=C/C(=O)O[C@@H]2C[C@](O)(C(=O)O)C[C@@H](O)[C@H]2O)ccc1O
[1]
  activation: 3.57%
[2]
  Potency: inactive
[3]
  Potency: inactive

## O=C(CCCCc1ccc2ccccc2c1)C(F)(F)F
[1]
  activation: 4.33%
[2]
  Potency: inactive
[3]
  Potency: inactive

## C=C(C)[C@@H]1CC[C@]2(C(=O)O)CC[C@]3(C)C(CCC4[C@@]5(C)C[C@@H](O)[C@H](O)C(C)(C)C5CC[C@]43C)C12 (stereo partly drawn)
[1]
  activation: -10.7%
[2]
  Potency: inactive
[3]
  Potency: inactive

## CCCN1CCC(c2cccc(S(C)(=O)=O)c2)CC1
[1]
  activation: -11.9%
[2]
  Potency: inactive
[3]
  Potency: inactive

## CC(C)c1nc(N(C)S(C)(=O)=O)nc(-c2ccc(F)cc2)c1/C=C/[C@@H](O)C[C@@H](O)CC(=O)O
[1]
  activation: -19%
[2]
  Potency: inactive
[3]
  Potency: inactive

## C=C1C2(C)CC3C4(C)C=CC(=O)OC(C)(C)C4CCC3(C)C1(C(=O)OC)C(=O)C(C)(O)C2=O (stereo not drawn)
[1]
  activation: -21.4%
[2]
  Potency: inactive
[3]
  Potency: inactive

## CC(C)NCCCn1c(Sc2cc3c(cc2I)OCO3)nc2c(N)ncnc21
[1]
  activation: 10%
[2]
  Potency: inactive
[3]
  Potency: inactive

## CCOc1cc(CNC2CCCC2)cc(Cl)c1OCc1ccc(Cl)cc1
[1]
  Potency: 21.3 µM (active)
[2]
  Potency: inactive
[3]
  Potency: inactive

## CC12CCC3c4ccc(OC5OC(C(=O)O)C(O)C(O)C5O)cc4CCC3C1CCC2O (stereo not drawn)
[1]
  activation: 11.7%
[2]
  Potency: inactive
[3]
  Potency: inactive

## CC(C)(C)c1ccc(C(=O)Nc2cn3cc(-n4ccnc4)ccc3n2)cc1
[1]
  activation: 1.79%
[2]
  Potency: inactive
[3]
  Potency: inactive

## C/C(=C/CO)CC[C@@H]1[C@@]2(C)CCC[C@](C)(C(=O)O)C2CC[C@@]1(C)O (stereo partly drawn)
[1]
  activation: 27.7%
[2]
  Potency: inactive
[3]
  Potency: inactive

## CN(C)CCCn1cc(C2=C(c3c[nH]c4ccccc34)C(=O)NC2=O)c2ccccc21
[1]
  Potency: 30.1 µM (active)
[2]
  Potency: inactive
[3]
  Potency: inactive

## CC(=O)O[C@@H]1[C@@H](OC(=O)/C=C/c2ccccc2)[C@H](C)O[C@@H](O[C@H]2[C@@H]3C=CO[C@@H](O[C@@H]4O[C@H](CO)[C@@H](O)[C@H](O)[C@H]4O)[C@@H]3[C@@]3(CO)O[C@@H]23)[C@@H]1OC(C)=O
[1]
  activation: -3.82%
[2]
  Potency: inactive
[3]
  Potency: inactive

## C=C1CC[C@@]2(OC1)O[C@H]1CC3C4CC=C5C[C@@H](O[C@@H]6O[C@@H](C)[C@H](O)[C@@H](O)[C@H]6O)C[C@@H](O[C@@H]6O[C@H](C)[C@H](O)[C@H](O)[C@H]6O[C@@H]6O[C@@H](C)[C@H](O)[C@@H](O)[C@H]6O)[C@]5(C)C4CC[C@]3(C)[C@H]1[C@@H]2C (stereo partly drawn)
[1]
  activation: -4.58%
[2]
  Potency: inactive
[3]
  Potency: inactive

## CCOC(=O)C(CCc1ccccc1)NC(C)C(=O)N1Cc2ccccc2CC1C(=O)O (stereo not drawn)
[1]
  activation: -13.4%
[2]
  Potency: inactive
[3]
  Potency: inactive

## CCn1cc(C2=NOC(C(=O)Nc3c(C)n(C)n(-c4ccccc4)c3=O)C2)c(C)n1 (stereo not drawn)
[1]
  activation: 9%
[2]
  Potency: inactive
[3]
  Potency: inactive

## C/C=C(/C)C(=O)O[C@H]1C[C@]2(C)O[C@@H]2[C@@H](OC(C)=O)[C@@]2(C)CC[C@@](O)(C(C)C)[C@H]12
[1]
  activation: -19.1%
[2]
  Potency: inactive
[3]
  Potency: inactive
